# Test results reported in PubChem BioAssay AID720554 (ICCB-Longwood Screening Facility, Harvard Medical School, 2013).
# Hit rate of the full screen: of about 12,000 compounds, about 45 (0.4%) were called active. Rule as the data show it: active = inhibition mostly above about 83% (no sharp cut-off); inactive = mostly below about 52%. Only a selection was taken, and actives are over-represented in it overall.
# Columns and labels:
# [1] = BmaI1 acyl-homoserine lactone synthase inhibition – biochemical, fluorescence intensity, with counterscreen (AID 720554); details: BmaI1 enzyme assay, measured here: counterscreen fluorescence % control, concentration not given here
# [2] = system: acyl-homoserine lactone synthase BmaI1 (Burkholderia mallei ATCC 23344); experiment: as above; details: BmaI1 enzyme assay, stronger effect = higher value, concentration not given here
Structure (SMILES),inhibition [1],inhibition [2]
CCn1c(CCC(=O)Nc2ccc(N3CCOCC3)cc2)nc2cc(S(=O)(=O)N(C)C)ccc21,-2.5%,21% (inactive)
O=C(COC(=O)/C=C/c1ccco1)Nc1cccc(C(F)(F)F)c1,-1%,0.5% (inactive)
O=C(OCC1CCCCC1)c1n[nH]c2ccccc12,12.5%,30.5% (inactive)
Oc1ccc(/C=N/NC(=S)Nc2ccc(Cl)cc2Cl)c(O)c1O,15.5%,84% (active)
CCCn1c(C)cc(/C=C(\C#N)C(=O)Oc2c(C)ccc(C)c2C)c1C,2.5%,17.5% (inactive)
Cc1nn(-c2ccccc2)c2c1CC(C#N)(c1ccccn1)C1CCCN21 (stereo not given),3%,10% (inactive)
Nc1nc2cc(S(=O)(=O)N3CCOCC3)ccc2o1,-5.5%,2.5% (inactive)
CC(=O)Nc1cccc(C(=O)Nc2ccc(N3CCCCC3)cc2)c1,7%,83.5% (active)
COc1ccc2nc(NC(=O)c3ccco3)sc2c1,14.5%,19% (inactive)
CC(Sc1ccccc1F)C(=O)Nc1ccc(S(N)(=O)=O)cc1 (stereo not given),1%,9.5% (inactive)
O=C(N/N=C/c1sc(N2CCCCC2)nc1-c1cccs1)c1ccccc1,-8.5%,17% (inactive)
O=C(CSc1nc2ccccc2c(=O)n1C1CCCC1)Nc1ccc2c(c1)OCCO2,6%,28% (inactive)
O=C(O)CCN(Cc1ccccc1)S(=O)(=O)c1cccs1,1.5%,11% (inactive)
O=Nc1c(O)[nH]c2c(C(F)(F)F)cccc12,11%,13% (inactive)
COc1ccccc1/C=N/OCC(=O)NCc1ccc2c(c1)OCO2,3.5%,16.5% (inactive)
Cc1cc(SCC(=O)O)n2c(nc3ccccc32)c1C#N,1%,20% (inactive)
Cc1ccccc1CSCc1nc(N)nc(Nc2ccccc2C)n1,4%,7% (inactive)
COc1cccc(N2C(=O)CC(n3nc(Nc4cccc(C)c4)sc3=S)C2=O)c1 (stereo not given),27.5%,102% (active)
CCN(CC)c1ccc(N=CN2CCOCC2)cc1,-31%,53% (inactive)
NC(=S)Cc1nc2ccccc2[nH]1,27%,98% (active)
CC1CC(C)CN(C(=O)c2cc3ccccc3oc2=O)C1 (stereo not given),9%,8.5% (inactive)
Cn1c(=S)[nH]c2ccccc21,5%,51.5% (inactive)
Cc1ccc(NC(=O)Nc2ccc(N(C)C)cc2)cc1,3.5%,98.5% (active)
O=C(CN1C(=O)c2ccccc2S1(=O)=O)N1N=C(c2ccc(Cl)cc2)CC1c1ccco1 (stereo not given),10.5%,15% (inactive)

Structure (SMILES),inhibition [1],inhibition [2]
CN(C)S(=O)(=O)c1cccc(COC(=O)c2cn(-c3ccccc3)nc2-c2cccs2)c1,-2.5%,8.5% (inactive)
CCn1c(CCC(=O)N2CCN(c3ccccn3)CC2)nc2cc(S(N)(=O)=O)ccc21,-0.5%,98% (active)
N#Cc1ccc(CSc2nncn2-c2ccccc2)cc1,-2%,-5.5% (inactive)
COC(=O)C1=C(C)NC(C)=C(C(=O)OC)C1C(=O)OCC(=O)Nc1cccc2nsnc12,-2%,-15% (inactive)
CCn1c(=O)c(=O)[nH]c2cc(C(=O)Nc3ccccc3N3CCOCC3)ccc21,19.5%,16.5% (inactive)
O=C(NCc1ccccc1)c1cccc(OCC(=O)N2CCOCC2)c1,-11%,-13.5% (inactive)
CN1/C(=C2\C=NN(C)P2(=S)N2CCCC2)C(C)(C)c2ccccc21 (stereo not given),10%,15% (inactive)
Nc1ccc(S(=O)(=O)c2ccc(N)cc2)cc1,6%,-2.5% (inactive)
Fc1ccccc1NC(=S)N/N=C/c1cn(-c2ccccc2)nc1-c1cc2ccccc2o1,2.5%,6% (inactive)
N#Cc1c(N)sn(-c2ccccc2)c1=S,11.5%,102% (active)
O=C1CCC(C(=O)NC2CCCCCC2)=NN1,11%,18.5% (inactive)
O=C(OCC(=O)N1CCC(Cc2ccccc2)CC1)c1ccc(O)cc1,-7.5%,2.5% (inactive)
CCN(CC)S(=O)(=O)c1ccc2c(c1)CCCN2,-4%,18% (inactive)
Cn1c(N)c(C(=O)CSc2nc3sc4c(c3c(=O)n2Cc2ccco2)CCCC4)c(=O)[nH]c1=O,5%,12.5% (inactive)
COC(=O)C(C)Sc1ncnc2sc(C)c(C)c12 (stereo not given),7%,13% (inactive)
COC(=O)c1ccc(C(c2c(O)ccc3ccccc23)N2CCOCC2)cc1 (stereo not given),11%,18% (inactive)
Cc1sc2ncnc(N3CCc4ccccc43)c2c1C,6%,8.5% (inactive)
COc1ccc(N(C)S(=O)(=O)c2cccc(C(=O)Nc3ccc(N4CCN(C)CC4)cc3C)c2)cc1,11.5%,9% (inactive)
Cc1nc2ccc(NC(=O)C3CCCC3)cc2s1,12.5%,14% (inactive)
Cc1cc(C(=O)CN(Cc2ccco2)S(=O)(=O)/C=C/c2ccccc2)c(C)n1C,0.5%,2.5% (inactive)
FC(F)Oc1ccc(NC(=S)NNc2ccc(Cl)nn2)cc1,28%,104% (active)
Cc1ccc(Cl)cc1N1CCN(Cn2sc3ccccc3c2=O)CC1,8.5%,77% (inactive)
O=C1c2ccccc2C(=O)N1/N=C/c1ccc(-c2ccccc2Br)o1,2.5%,4.5% (inactive)
CCOc1ccc(O)c(C=NC2CCCC2)c1,2.5%,2.5% (inactive)

Structure (SMILES),inhibition [1],inhibition [2]
CCn1c(Cn2cc(S(=O)(=O)N3CCCC3)ccc2=O)nc2cc(S(=O)(=O)N(C)C)ccc21,1%,8.5% (inactive)
CN(C)C(=O)CN1C(=O)c2ccccc2S1(=O)=O,-3%,2% (inactive)
O=C(CCSc1ccc(Cl)cc1)Nc1ccccc1,17.5%,15% (inactive)
CC(OC(=O)c1ccc(NS(=O)(=O)c2cccs2)cc1)c1nc2scc(-c3cccs3)c2c(=O)[nH]1 (stereo not given),8.5%,15.5% (inactive)
Cc1ccc(SCC(=O)NC(=O)C(C)C)cc1C,8%,14.5% (inactive)
Oc1c(C(c2cccnc2)N2CCOCC2)ccc2cccnc12 (stereo not given),28.5%,105% (active)
O=C1NC(c2cccc(O)c2O)Nc2sc3c(c21)CCC3 (stereo not given),19%,83% (active)
Cc1cc(O)c(CN2CC=C(c3ccccc3)CC2)cc1C(C)C,-16%,-85.5% (active)
CC1(C)CC(NCc2cc(Cl)c3c(c2)OCCCO3)CC(C)(C)N1,4.5%,10% (inactive)
O=CN1CCN(C(=S)Nc2ccc(Cl)cc2Cl)CC1,9%,-3% (inactive)
CC1=C/C(=N\NC(=O)COc2ccc(C#N)cc2)CC(C)(C)C1,2%,9% (inactive)
S=c1[nH]cc2ccccn12,5.5%,96.5% (active)
COc1ccc(COC(=O)c2cc(O)c3ccccc3c2O)cc1F,19.5%,84.5% (active)
CC(=O)NS(=O)(=O)c1ccc(N)cc1,9.5%,-0.5% (inactive)
c1ccc(CNC2=NCCCCC2)nc1,-13%,-8.5% (inactive)
CCn1c(-c2ccccc2)c(C(=O)CN2CCN(C)CC2)c2ccccc21,2.5%,38% (inactive)
CC(C)NC(=S)NNc1ncc(C(F)(F)F)cc1Cl,8%,89% (active)
NC(=O)c1ccc(-c2ccccc2)o1,40%,20% (inactive)
COC(=O)Cc1c(C(=O)OC)sc(N)c1C#N,0.5%,5.5% (inactive)
Nn1cc(-c2ccccc2)[nH]c1=S,52%,104% (inactive)
Cn1c(CC(N)=S)nc2ccccc21,17%,92.5% (active)
Cc1csc(=O)n1CN1CCN(C(=O)C2COc3ccccc3O2)CC1 (stereo not given),7.5%,17.5% (inactive)
N#CC1=C(N)N(c2ccccc2)C(=O)C1,0%,-10.5% (inactive)
c1coc(-c2nnc(-c3ccco3)nn2)c1,34%,0% (inactive)

Structure (SMILES),inhibition [1],inhibition [2]
CC(C)CNCC(=O)Nc1ccc(S(N)(=O)=O)cc1,-1.5%,6.5% (inactive)
CC(=O)Nc1ccc(/C=N/n2cc(-c3ccccc3)[nH]c2=S)cc1,13.5%,90% (active)
O=C(CSc1ncc(C(F)(F)F)cc1Cl)N1CCN(S(=O)(=O)c2ccccc2)CC1,-4%,8.5% (inactive)
CC(Sc1nnc(-c2ccccc2)o1)C(=O)N(C)c1ccccc1 (stereo not given),9%,7% (inactive)
CCOc1ccc(/C=N/N2C(=O)NC(C)(CC)C2=O)c(O)c1 (stereo not given),-4.5%,0.5% (inactive)
Ic1ccc(-c2ncc3ccccn23)cc1,11%,17.5% (inactive)
Cc1ccc(S(=O)(=O)NCC(=O)OC2CCOC2=O)cc1 (stereo not given),4%,-3% (inactive)
O=C(COc1ccccc1C(=O)NCc1ccccc1)Nc1cccc2nsnc12,0%,12% (inactive)
CCCCn1ccnc1C(=O)c1ccc(S(=O)(=O)N2CCCC2)cc1,1%,8% (inactive)
Cc1cccc(OCc2nnc3n2-c2ccccc2SC3)c1,-6.5%,-1.5% (inactive)
CC(C)(C)c1ccc(C(=O)NCCc2ccccn2)cc1,2%,5.5% (inactive)
Oc1c(C(c2cccnc2)N2CCCCC2)ccc2cccnc12 (stereo not given),-53.5%,-20.5% (inactive)
CNC(=O)NC(=O)C(C)N1CCc2ccccc2C1 (stereo not given),-2.5%,2.5% (inactive)
COC(=O)c1ccc(-n2c(C)cc(C(=O)CN3C(=O)CN(C)C3=O)c2C)cc1,-4.5%,9% (inactive)
COc1ccc(C(=O)OCc2ccccc2F)c(OC)c1OC,12.5%,0% (inactive)
O=C(CCc1nc2ccccc2o1)Nc1cccc(-n2cnnn2)c1,6.5%,16.5% (inactive)
O=C(COc1ncnc2ccc(Br)cc12)N1CCCCC1,4.5%,4.5% (inactive)
CCOC(=O)C1CCN(Cn2c(=S)oc3ccc(S(=O)(=O)CC)cc32)CC1,-4%,5% (inactive)
Cc1ccccc1N1C(=O)C=CC1=O,4%,82% (active)
CCN(CC)C(=S)SCc1ncc(-c2ccccc2)o1,3.5%,13% (inactive)
Cc1ccc(C(=O)NCCN2C(=O)S/C(=C\c3ccc(F)cc3)C2=O)cc1NC(=O)c1ccco1,-9.5%,6.5% (inactive)
COc1ccc(N2CCN(C(=S)Cc3ccccc3)CC2)cc1,5%,8.5% (inactive)
CCC(C)N=C1NC(=O)C(CC(=O)NCc2ccccc2)S1 (stereo not given),8.5%,10.5% (inactive)
